Measurements: the supplement of paper PMC4466140

Key:
Assay in all cases: SPOT peptide array binding signal intensity (averaged, normalized) (arbitrary units (background-subtracted, floor 0; scale differs between SH3 domains)); higher = stronger binding of the SH3 domain to the peptide
AgAbp1 = molecular target: AgAbp1
Procedure, shortened: (§1)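 Binding signal is given in arbitrary units that differ between domains and is the normalized, background-subtracted spot intensity averaged across replicates. Each GST-SH3 fusion from one of four yeast species was made in E. coli BL21(DE3), purified on glutathione Sepharose and incubated at 10 μg/ml overnight at 4°C on cellulose-bound synthetic 15-mer peptides in which cysteines were replaced by serines. Detection used anti-GST antibody, an HRP anti-mouse secondary and luminol, followed by imaging and Genespotter quantification.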

AgBbc1 = molecular target: AgBbc1
Procedure, shortened: as §1

AgBem1-D1 = molecular target: AgBem1-D1
Procedure, shortened: as §1

AgBzz1-D1 = molecular target: AgBzz1-D1
Procedure, shortened: as §1

AgBzz1-D2 = molecular target: AgBzz1-D2
Procedure, shortened: as §1

AgCyk3 = molecular target: AgCyk3
Procedure, shortened: as §1

AgFus1 = molecular target: AgFus1
Procedure, shortened: as §1

AgHof1 = molecular target: AgHof1
Procedure, shortened: as §1

AgHse1 = molecular target: AgHse1
Procedure, shortened: as §1

AgLsb1 = molecular target: AgLsb1
Procedure, shortened: as §1

AgLsb4 = molecular target: AgLsb4
Procedure, shortened: as §1

AgMyo5 = molecular target: AgMyo5
Procedure, shortened: as §1

AgNbp2 = molecular target: AgNbp2
Procedure, shortened: as §1

AgRvs167 = molecular target: AgRvs167
Procedure, shortened: as §1

AgSho1 = molecular target: AgSho1
Procedure, shortened: as §1

AgSla1-D1-D2 = molecular target: AgSla1-D1-D2
Procedure, shortened: as §1

AgSla1-D3 = molecular target: AgSla1-D3
Procedure, shortened: as §1

CaAbp1-D1 = molecular target: CaAbp1-D1
Procedure, shortened: as §1

CaAbp1-D2 = molecular target: CaAbp1-D2
Procedure, shortened: as §1

CaBbc1 = molecular target: CaBbc1
Procedure, shortened: as §1

CaBem1-D1 = molecular target: CaBem1-D1
Procedure, shortened: as §1

CaBzz1-D1 = molecular target: CaBzz1-D1
Procedure, shortened: as §1

CaBzz1-D2 = molecular target: CaBzz1-D2
Procedure, shortened: as §1

CaCyk3 = molecular target: CaCyk3
Procedure, shortened: as §1

CaFus1 = molecular target: CaFus1
Procedure, shortened: as §1

CaHof1 = molecular target: CaHof1
Procedure, shortened: as §1

CaHse1 = molecular target: CaHse1
Procedure, shortened: as §1

CaLsb1 = molecular target: CaLsb1
Procedure, shortened: as §1

CaLsb4 = molecular target: CaLsb4
Procedure, shortened: as §1

CaMyo5 = molecular target: CaMyo5
Procedure, shortened: as §1

CaNbp2 = molecular target: CaNbp2
Procedure, shortened: as §1

CaRvs167 = molecular target: CaRvs167
Procedure, shortened: as §1

CaRvs167-3 = molecular target: CaRvs167-3
Procedure, shortened: as §1

CaSho1 = molecular target: CaSho1
Procedure, shortened: as §1

CaSla1-D1-D2 = molecular target: CaSla1-D1-D2
Procedure, shortened: as §1

CaSla1-D3 = molecular target: CaSla1-D3
Procedure, shortened: as §1

ScAbp1 = molecular target: ScAbp1
Procedure, shortened: as §1

ScBbc1 = molecular target: ScBbc1
Procedure, shortened: as §1

ScBem1-D1 = molecular target: ScBem1-D1
Procedure, shortened: as §1

ScBzz1-D1 = molecular target: ScBzz1-D1
Procedure, shortened: as §1

ScBzz1-D2 = molecular target: ScBzz1-D2
Procedure, shortened: as §1

ScCyk3 = molecular target: ScCyk3
Procedure, shortened: as §1

ScFus1 = molecular target: ScFus1
Procedure, shortened: as §1

ScHof1 = molecular target: ScHof1
Procedure, shortened: as §1

ScHse1 = molecular target: ScHse1
Procedure, shortened: as §1

ScLsb1 = molecular target: ScLsb1
Procedure, shortened: as §1

ScLsb2 = molecular target: ScLsb2
Procedure, shortened: as §1

ScLsb3 = molecular target: ScLsb3
Procedure, shortened: as §1

ScLsb4 = molecular target: ScLsb4
Procedure, shortened: as §1

ScMyo3 = molecular target: ScMyo3
Procedure, shortened: as §1

ScMyo5 = molecular target: ScMyo5
Procedure, shortened: as §1

ScNbp2 = molecular target: ScNbp2
Procedure, shortened: as §1

ScPex13 = molecular target: ScPex13
Procedure, shortened: as §1

ScRvs167 = molecular target: ScRvs167
Procedure, shortened: as §1

ScSho1 = molecular target: ScSho1
Procedure, shortened: as §1

ScSla1-D1-D2 = molecular target: ScSla1-D1-D2
Procedure, shortened: as §1

ScSla1-D3 = molecular target: ScSla1-D3
Procedure, shortened: as §1

SpAbp1-D1 = molecular target: SpAbp1-D1
Procedure, shortened: as §1

SpBbc1 = molecular target: SpBbc1
Procedure, shortened: as §1

SpBzz1-D1 = molecular target: SpBzz1-D1
Procedure, shortened: as §1

SpBzz1-D2 = molecular target: SpBzz1-D2
Procedure, shortened: as §1

SpCyk3 = molecular target: SpCyk3
Procedure, shortened: as §1

SpHof1 = molecular target: SpHof1
Procedure, shortened: as §1

SpHof1-2 = molecular target: SpHof1-2
Procedure, shortened: as §1

SpHof1-3 = molecular target: SpHof1-3
Procedure, shortened: as §1

SpHse1 = molecular target: SpHse1
Procedure, shortened: as §1

SpLsb1 = molecular target: SpLsb1
Procedure, shortened: as §1

SpLsb4 = molecular target: SpLsb4
Procedure, shortened: as §1

SpMyo1 = molecular target: SpMyo1
Procedure, shortened: as §1

SpNbp2 = molecular target: SpNbp2
Procedure, shortened: as §1

SpPex13 = molecular target: SpPex13
Procedure, shortened: as §1

SpRvs167 = molecular target: SpRvs167
Procedure, shortened: as §1

SpSla1-D1-D2 = molecular target: SpSla1-D1-D2
Procedure, shortened: as §1

SpSla1-D3 = molecular target: SpSla1-D3
Procedure, shortened: as §1

Which “SPOT peptide array binding signal intensity” value (AgAbp1) does the source give for PPPPPPPPPPLPQSL here?
The value was 6.5.

And the “SPOT peptide array binding signal intensity” value (AgBbc1)?
Its value is ≤ 0.

And the “SPOT peptide array binding signal intensity” value (AgBem1-D1)?
Its value is ≤ 0.

And the “SPOT peptide array binding signal intensity” value (AgBzz1-D1)?
The value was 23.5.

What about the “SPOT peptide array binding signal intensity” value (AgBzz1-D2) of the same binder?
Its value is ≤ 0.

What about the “SPOT peptide array binding signal intensity” value (AgCyk3) of the same binder?
The value was 1.

What about the “SPOT peptide array binding signal intensity” value (AgFus1) of the same binder?
Its value is ≤ 0.

And the “SPOT peptide array binding signal intensity” value (AgHof1)?
The value was 366.

And the “SPOT peptide array binding signal intensity” value (AgHse1)?
The value was 18.

And the “SPOT peptide array binding signal intensity” value (AgLsb1)?
The value was ≤ 0.

And the “SPOT peptide array binding signal intensity” value (AgLsb4)?
Its value is ≤ 0.

What about the “SPOT peptide array binding signal intensity” value (AgMyo5) of the same binder?
Its value is 561.

What about the “SPOT peptide array binding signal intensity” value (AgNbp2) of the same binder?
The value was 33.

And the “SPOT peptide array binding signal intensity” value (AgRvs167)?
Its value is ≤ 0.

And the “SPOT peptide array binding signal intensity” value (AgSho1)?
Its value is 3.

What about the “SPOT peptide array binding signal intensity” value (AgSla1-D1-D2) of the same binder?
The value was 1.

And the “SPOT peptide array binding signal intensity” value (AgSla1-D3)?
Its value is 1.5.

What about the “SPOT peptide array binding signal intensity” value (CaAbp1-D1) of the same binder?
The value was 29.5.

What about the “SPOT peptide array binding signal intensity” value (CaAbp1-D2) of the same binder?
The value was ≤ 0.

What about the “SPOT peptide array binding signal intensity” value (CaBbc1) of the same binder?
Its value is ≤ 0.

And the “SPOT peptide array binding signal intensity” value (CaBem1-D1)?
The value was 5.

And the “SPOT peptide array binding signal intensity” value (CaBzz1-D1)?
The value was 2040.

What about the “SPOT peptide array binding signal intensity” value (CaBzz1-D2) of the same binder?
Its value is 268.

What about the “SPOT peptide array binding signal intensity” value (CaCyk3) of the same binder?
Its value is 1.

And the “SPOT peptide array binding signal intensity” value (CaFus1)?
Its value is 23.

What about the “SPOT peptide array binding signal intensity” value (CaHof1) of the same binder?
Its value is 0.75.

And the “SPOT peptide array binding signal intensity” value (CaHse1)?
The value was 2.25.

And the “SPOT peptide array binding signal intensity” value (CaLsb1)?
The value was 0.5.

And the “SPOT peptide array binding signal intensity” value (CaLsb4)?
The value was ≤ 0.

And the “SPOT peptide array binding signal intensity” value (CaMyo5)?
The value was 156.

And the “SPOT peptide array binding signal intensity” value (CaNbp2)?
Its value is 67.5.

What about the “SPOT peptide array binding signal intensity” value (CaRvs167) of the same binder?
The value was ≤ 0.

And the “SPOT peptide array binding signal intensity” value (CaRvs167-3)?
Its value is ≤ 0.

And the “SPOT peptide array binding signal intensity” value (CaSho1)?
Its value is 4.

What about the “SPOT peptide array binding signal intensity” value (CaSla1-D1-D2) of the same binder?
Its value is ≤ 0.

And the “SPOT peptide array binding signal intensity” value (CaSla1-D3)?
The value was ≤ 0.

What about the “SPOT peptide array binding signal intensity” value (ScAbp1) of the same binder?
The value was 1.

What about the “SPOT peptide array binding signal intensity” value (ScBbc1) of the same binder?
Its value is ≤ 0.

What about the “SPOT peptide array binding signal intensity” value (ScBem1-D1) of the same binder?
The value was ≤ 0.

What about the “SPOT peptide array binding signal intensity” value (ScBzz1-D1) of the same binder?
The value was 4.

What about the “SPOT peptide array binding signal intensity” value (ScBzz1-D2) of the same binder?
Its value is 2.

And the “SPOT peptide array binding signal intensity” value (ScCyk3)?
The value was ≤ 0.

And the “SPOT peptide array binding signal intensity” value (ScFus1)?
The value was ≤ 0.

What about the “SPOT peptide array binding signal intensity” value (ScHof1) of the same binder?
Its value is 92.8.

What about the “SPOT peptide array binding signal intensity” value (ScHse1) of the same binder?
Its value is 19.

And the “SPOT peptide array binding signal intensity” value (ScLsb1)?
The value was ≤ 0.

And the “SPOT peptide array binding signal intensity” value (ScLsb2)?
Its value is ≤ 0.

What about the “SPOT peptide array binding signal intensity” value (ScLsb3) of the same binder?
The value was 49.

And the “SPOT peptide array binding signal intensity” value (ScLsb4)?
The value was ≤ 0.

And the “SPOT peptide array binding signal intensity” value (ScMyo3)?
The value was 1500.

And the “SPOT peptide array binding signal intensity” value (ScMyo5)?
The value was 677.

And the “SPOT peptide array binding signal intensity” value (ScNbp2)?
Its value is ≤ 0.

And the “SPOT peptide array binding signal intensity” value (ScPex13)?
Its value is 526.

And the “SPOT peptide array binding signal intensity” value (ScRvs167)?
The value was ≤ 0.

And the “SPOT peptide array binding signal intensity” value (ScSho1)?
Its value is 28.5.

And the “SPOT peptide array binding signal intensity” value (ScSla1-D1-D2)?
Its value is 3.5.

And the “SPOT peptide array binding signal intensity” value (ScSla1-D3)?
Its value is ≤ 0.

And the “SPOT peptide array binding signal intensity” value (SpAbp1-D1)?
The value was 4.

What about the “SPOT peptide array binding signal intensity” value (SpBbc1) of the same binder?
The value was 1.

And the “SPOT peptide array binding signal intensity” value (SpBzz1-D1)?
Its value is 4430.

And the “SPOT peptide array binding signal intensity” value (SpBzz1-D2)?
The value was 41.

And the “SPOT peptide array binding signal intensity” value (SpCyk3)?
Its value is ≤ 0.

And the “SPOT peptide array binding signal intensity” value (SpHof1)?
The value was ≤ 0.

What about the “SPOT peptide array binding signal intensity” value (SpHof1-2) of the same binder?
The value was 4.

And the “SPOT peptide array binding signal intensity” value (SpHof1-3)?
The value was ≤ 0.

And the “SPOT peptide array binding signal intensity” value (SpHse1)?
The value was 13.5.

And the “SPOT peptide array binding signal intensity” value (SpLsb1)?
The value was 0.5.

What about the “SPOT peptide array binding signal intensity” value (SpLsb4) of the same binder?
Its value is 23.

What about the “SPOT peptide array binding signal intensity” value (SpMyo1) of the same binder?
The value was 1510.

And the “SPOT peptide array binding signal intensity” value (SpNbp2)?
Its value is 17.

What about the “SPOT peptide array binding signal intensity” value (SpPex13) of the same binder?
The value was ≤ 0.

And the “SPOT peptide array binding signal intensity” value (SpRvs167)?
Its value is 72.5.

What about the “SPOT peptide array binding signal intensity” value (SpSla1-D1-D2) of the same binder?
The value was ≤ 0.

And the “SPOT peptide array binding signal intensity” value (SpSla1-D3)?
The value was ≤ 0.
